Inconclusive results are not listed. Where a call stands in place of a potency, no number is given. Unmarked numbers belong to inactive results. Activity calls are given as the source filed them. The call rests on the fitted dose curve; in most records, active means well fitted curve in the direction sought with a large enough effect; inconclusive means small, poorly fitted or top-dose-only effect, or another doubt; inactive means no such curve, though single readings can be large; an effect the other way counts as inactive or inconclusive.
How the values were obtained:
[1] = qHTS of pediatric cancer cell lines to identify multiple opportunities for drug repurposing: Primary screen for SK-N-MC cells (AID 1347093); further: potency means the concentration at half of the fitted maximal effect
Procedure, shortened: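 Metabolically active cells were quantified by ATP-dependent luminescence (CellTiter-Glo, 15 min at room temperature) following 48 h treatment. Cells had been plated at 500-1,000 per well and settled for 5 h beforehand.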

[2] = qHTS of pediatric cancer cell lines to identify multiple opportunities for drug repurposing: Primary screen for BT-37 cells (AID 1347094); further: potency means the concentration at half of the fitted maximal effect
Procedure, shortened: (§1)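 Primary screen of approved and investigational compounds on cells in growth media at 37 degrees C, 5% CO2. MIPE set at 11-point and NPC set at 8-point dilutions; viability scored by ATP-based luminescence at 48 hours.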

[3] = qHTS of pediatric cancer cell lines to identify multiple opportunities for drug repurposing: Primary screen for NB-EBc1 cells (AID 1347095); further: potency means the concentration at half of the fitted maximal effect
Procedure, shortened: as §1

[4] = qHTS of pediatric cancer cell lines to identify multiple opportunities for drug repurposing: Primary screen for U-2 OS cells (AID 1347096); further: nearly all actives have a fitted effect of over 50% in size; further: potency means the concentration at half of the fitted maximal effect
Procedure, shortened: (§2)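 Cells (500-1,000/well) in growth media were settled 5 h at 37 degrees C, then given compounds for 48 h. Viability was read as CellTiter-Glo luminescence. Primary runs used MIPE at 11 points (0.78 nM-46 µM) and NPC at 8 points (0.59 nM-46 µM); follow-ups used 11 points.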

[5] = qHTS of pediatric cancer cell lines to identify multiple opportunities for drug repurposing: Primary screen for Saos-2 cells (AID 1347097); further: nearly all actives have a fitted effect of over 40% in size; further: potency means the concentration at half of the fitted maximal effect
Procedure, shortened: as §1

[6] = qHTS of pediatric cancer cell lines to identify multiple opportunities for drug repurposing: Primary screen for SK-N-SH cells (AID 1347098); further: nearly all actives have a fitted effect of over 65% in size; further: potency means the concentration at half of the fitted maximal effect
Procedure, shortened: (§3)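 Cells (500-1,000/well) rested 5 h, then received compounds for 48 h; metabolically active cells were measured by CellTiter-Glo luminescence. Final concentrations spanned up to 46 µM (MIPE, 11-point) or 0.59 nM-46 µM (NPC, 8-point) in primary screens, 11-point in follow-ups.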

[7] = qHTS of pediatric cancer cell lines to identify multiple opportunities for drug repurposing: Primary screen for NB1643 cells (AID 1347099); further: nearly all actives have a fitted effect of over 50% in size
Procedure, shortened: as §1

[8] = qHTS of pediatric cancer cell lines to identify multiple opportunities for drug repurposing: Primary screen for BT-12 cells (AID 1347101); further: nearly all actives have a fitted effect of over 25% in size; further: potency means the concentration at half of the fitted maximal effect
Procedure, shortened: as §3

[9] = qHTS of pediatric cancer cell lines to identify multiple opportunities for drug repurposing: Primary screen for Rh18 cells (AID 1347102); further: nearly all actives have a fitted effect of over 65% in size; further: potency means the concentration at half of the fitted maximal effect
Procedure, shortened: as §2

[10] = qHTS of pediatric cancer cell lines to identify multiple opportunities for drug repurposing: Primary screen for LAN-5 cells (AID 1347100)
Procedure, shortened: as §2

CCCCCCCCCCCCCCCCCCOCC(O)CO (centres undefined)
Potency [1]: inactive
Potency [2]: inactive
Potency [3]: inactive
Potency [4]: inactive
Potency [5]: inactive
Potency [6]: inactive
Potency [7]: inactive
Potency [8]: inactive
Potency [9]: inactive

Nc1ccc(S(=O)(=O)NC(=O)c2ccccc2)cc1
Potency [1]: inactive
Potency [2]: inactive
Potency [3]: inactive
Potency [4]: inactive
Potency [5]: inactive
Potency [6]: inactive
Potency [7]: inactive
Potency [8]: inactive
Potency [9]: inactive

N[C@@H](CSCCCO)C(=O)O
Potency [1]: inactive
Potency [2]: inactive
Potency [3]: inactive
Potency [4]: inactive
Potency [5]: inactive
Potency [7]: inactive
Potency [10]: inactive
Potency [8]: inactive
Potency [9]: inactive

N[C@H]1C(O)O[C@H](CO)[C@@H](O)[C@@H]1O (some centres undefined)
Potency [1]: inactive
Potency [2]: inactive
Potency [3]: inactive
Potency [4]: inactive
Potency [5]: inactive
Potency [7]: inactive
Potency [10]: inactive
Potency [8]: inactive

CO/N=C(\C(=O)N[C@@H]1C(=O)N2C(C(=O)O)=C(CSc3nc(=O)c(O)nn3C)CS[C@H]12)c1csc(N)n1
Potency [1]: inactive
Potency [2]: inactive
Potency [3]: inactive
Potency [4]: inactive
Potency [5]: inactive
Potency [7]: inactive
Potency [10]: inactive
Potency [8]: inactive

CC(=O)Nc1ccc(/C=N/NC(N)=S)cc1
Potency [1]: inactive
Potency [2]: inactive
Potency [3]: inactive
Potency [4]: inactive
Potency [5]: inactive
Potency [6]: inactive
Potency [7]: inactive
Potency [8]: inactive
Potency [9]: inactive

CCCCC/C(C=O)=C\c1ccccc1
Potency [1]: inactive
Potency [2]: inactive
Potency [3]: inactive
Potency [4]: inactive
Potency [5]: 53100 nM (active)
Potency [6]: inactive
Potency [7]: inactive
Potency [10]: inactive
Potency [8]: 155 nM (active)
Potency [9]: inactive

CC/C=C(\C(=O)N[C@@H]1C(=O)N2C(C(=O)OCOC(=O)C(C)(C)C)=C(COC(N)=O)CS[C@H]12)c1csc(N)n1
Potency [1]: inactive
Potency [2]: inactive
Potency [3]: inactive
Potency [4]: inactive
Potency [5]: inactive
Potency [7]: inactive
Potency [10]: inactive
Potency [8]: inactive

Cc1cccc(Nc2cc(Cl)nc(SCC(=O)O)n2)c1C
Potency [1]: inactive
Potency [2]: inactive
Potency [3]: inactive
Potency [4]: inactive
Potency [5]: inactive
Potency [6]: inactive
Potency [7]: inactive
Potency [10]: inactive
Potency [8]: inactive
Potency [9]: inactive

CCCCN1CCCC[C@H]1C(=O)Nc1c(C)cccc1C
Potency [1]: inactive
Potency [2]: inactive
Potency [3]: inactive
Potency [4]: inactive
Potency [5]: inactive
Potency [7]: inactive
Potency [8]: inactive
Potency [9]: inactive

CC[C@H]1CN2CCc3cc(OC)c(OC)cc3[C@@H]2C[C@@H]1C[C@H]1NCCc2cc(OC)c(OC)cc21
Potency [1]: 211 nM (active)
Potency [2]: 389 nM (active)
Potency [3]: 750 nM (active)
Potency [4]: 1330 nM (active)
Potency [5]: 376 nM (active)
Potency [6]: 433 nM (active)
Potency [8]: 347 nM (active)
Potency [9]: 2110 nM (active)

Cc1cccc(C)c1NC(=O)CN(CC(=O)O)CC(=O)O
Potency [1]: inactive
Potency [2]: inactive
Potency [3]: inactive
Potency [4]: inactive
Potency [5]: inactive
Potency [7]: inactive
Potency [10]: inactive
Potency [8]: inactive
Potency [9]: inactive

CC1(C)S[C@@H]2[C@H](NC(=O)Cc3ccccc3)C(=O)N2[C@H]1C(=O)O (tested in a mixture with another compound)
Potency [1]: inactive
Potency [2]: inactive
Potency [3]: inactive
Potency [4]: inactive
Potency [5]: inactive
Potency [7]: inactive
Potency [10]: inactive
Potency [8]: inactive
Potency [9]: inactive

CC12CCC(CC1)C(C)(C)O2
Potency [1]: inactive
Potency [2]: inactive
Potency [3]: inactive
Potency [4]: inactive
Potency [5]: inactive
Potency [6]: inactive
Potency [7]: inactive
Potency [8]: inactive
Potency [9]: inactive

CN1CCCCC1CCN1c2ccccc2Sc2ccc(S(C)=O)cc21 (centres undefined)
Potency [1]: inactive
Potency [2]: inactive
Potency [3]: inactive
Potency [4]: inactive
Potency [5]: inactive
Potency [7]: inactive
Potency [8]: inactive

CC(C)(C(=O)O)c1ccc(C(O)CCCN2CCC(C(O)(c3ccccc3)c3ccccc3)CC2)cc1 (centres undefined)
Potency [1]: inactive
Potency [2]: inactive
Potency [3]: inactive
Potency [4]: inactive
Potency [5]: inactive
Potency [7]: inactive
Potency [10]: inactive
Potency [8]: inactive
Potency [9]: inactive

c1ccc(CN(CC2=NCCN2)c2ccccc2)cc1
Potency [1]: inactive
Potency [2]: inactive
Potency [3]: inactive
Potency [4]: inactive
Potency [5]: inactive
Potency [6]: inactive
Potency [7]: inactive
Potency [8]: inactive

CC(=O)Oc1c(C)c(C)c2c(c1C)CC[C@@](C)(CCC[C@H](C)CCC[C@H](C)CCCC(C)C)O2
Potency [1]: inactive
Potency [2]: inactive
Potency [3]: inactive
Potency [4]: inactive
Potency [5]: inactive
Potency [7]: inactive
Potency [10]: inactive
Potency [8]: inactive
Potency [9]: inactive

Nc1cc(=O)[nH]c(N)n1
Potency [1]: inactive
Potency [2]: inactive
Potency [3]: inactive
Potency [4]: inactive
Potency [5]: inactive
Potency [7]: inactive
Potency [10]: inactive
Potency [8]: inactive
Potency [9]: inactive

CCn1cc(C(=O)O)c(=O)c2cnc(N3CCNCC3)nc21
Potency [1]: inactive
Potency [2]: inactive
Potency [3]: inactive
Potency [4]: inactive
Potency [5]: inactive
Potency [7]: inactive
Potency [10]: inactive
Potency [8]: inactive
Potency [9]: inactive

CC1(C)CO[C@@H](CC(=O)O)CN1
Potency [1]: inactive
Potency [2]: inactive
Potency [3]: inactive
Potency [4]: inactive
Potency [5]: inactive
Potency [6]: inactive
Potency [7]: inactive
Potency [8]: inactive
Potency [9]: inactive

C[C@@H]1C[C@H]2[C@@H]3C[C@H](F)C4=CC(=O)C=C[C@]4(C)[C@@]3(F)[C@@H](O)C[C@]2(C)[C@@]1(O)C(=O)CO
Potency [1]: inactive
Potency [2]: inactive
Potency [3]: inactive
Potency [4]: inactive
Potency [5]: inactive
Potency [6]: inactive
Potency [7]: inactive
Potency [8]: inactive
Potency [9]: inactive

O=C(O)COc1nn(Cc2ccccc2)c2ccccc12
Potency [1]: inactive
Potency [2]: inactive
Potency [3]: inactive
Potency [4]: inactive
Potency [5]: inactive
Potency [6]: inactive
Potency [7]: inactive
Potency [8]: inactive

CC(C)(C)C(=O)NCCCC(=O)O
Potency [1]: inactive
Potency [2]: inactive
Potency [3]: inactive
Potency [4]: inactive
Potency [5]: inactive
Potency [6]: inactive
Potency [7]: inactive
Potency [8]: inactive
Potency [9]: inactive
